Data as given in paper PMC4336329 (PLoS ONE, 2015).
Among all 310,000 compounds or so, about 14,000 (4.5%) showed an effect of 50% or more. The effect is printed as a negative number. Many of the other results were omitted from the sample, so strong results are more common in it than they were.

molecular target: human ether-à-go-go-related gene (hERG) potassium channel (human, UniProt Q12809); test: primary screen, population patch clamp on CHO cells stably expressing hERG; higher = less effect of the substance
Sequence (Q12809 whole entry, looked up): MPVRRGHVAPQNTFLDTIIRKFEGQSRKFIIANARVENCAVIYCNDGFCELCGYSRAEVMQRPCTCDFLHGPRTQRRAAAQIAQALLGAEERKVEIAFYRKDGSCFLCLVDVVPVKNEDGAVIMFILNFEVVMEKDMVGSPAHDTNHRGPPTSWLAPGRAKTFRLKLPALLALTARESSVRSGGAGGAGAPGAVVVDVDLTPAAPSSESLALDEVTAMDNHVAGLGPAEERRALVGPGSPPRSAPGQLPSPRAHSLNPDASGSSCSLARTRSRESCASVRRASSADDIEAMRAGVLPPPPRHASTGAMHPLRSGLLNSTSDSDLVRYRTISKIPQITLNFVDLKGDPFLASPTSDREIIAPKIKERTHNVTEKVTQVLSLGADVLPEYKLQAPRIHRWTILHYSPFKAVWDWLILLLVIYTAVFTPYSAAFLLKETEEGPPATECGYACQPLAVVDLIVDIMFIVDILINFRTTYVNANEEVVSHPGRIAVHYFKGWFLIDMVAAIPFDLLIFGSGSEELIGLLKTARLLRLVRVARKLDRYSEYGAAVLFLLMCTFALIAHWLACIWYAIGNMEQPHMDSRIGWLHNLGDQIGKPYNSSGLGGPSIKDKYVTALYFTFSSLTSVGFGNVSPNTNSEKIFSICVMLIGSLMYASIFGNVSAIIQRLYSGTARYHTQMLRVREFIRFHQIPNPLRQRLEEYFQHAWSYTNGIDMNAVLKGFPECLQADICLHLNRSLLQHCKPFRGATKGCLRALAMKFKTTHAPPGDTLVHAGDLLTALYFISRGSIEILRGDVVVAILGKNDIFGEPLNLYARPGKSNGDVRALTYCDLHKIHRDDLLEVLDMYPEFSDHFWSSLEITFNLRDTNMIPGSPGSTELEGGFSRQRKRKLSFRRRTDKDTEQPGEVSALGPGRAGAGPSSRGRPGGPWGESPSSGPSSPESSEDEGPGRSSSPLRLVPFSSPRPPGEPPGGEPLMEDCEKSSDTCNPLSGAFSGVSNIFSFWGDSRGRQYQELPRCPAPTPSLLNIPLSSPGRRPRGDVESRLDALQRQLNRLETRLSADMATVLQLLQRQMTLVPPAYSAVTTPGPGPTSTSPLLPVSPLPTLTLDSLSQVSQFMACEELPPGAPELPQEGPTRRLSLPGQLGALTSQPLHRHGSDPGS
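Note: peak tail current of the secondary pulse compared with the same well before compound.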

Row | Compound | hERG current change (%, negative = inhibition) at 10uM
1 | CC1(C)C(=O)Nc2ccccc2N1C(=O)COC(=O)CSc1ccc(F)cc1 | -2.24%
2 | O=C(Cc1ccccc1)N/N=C/c1ccc(-c2ccc([N+](=O)[O-])cc2)o1 | 4.21%
3 | COc1ccc(NC(=O)CN(C)CC(=O)Nc2ccc(Cl)cc2F)cc1 | -10.6%
4 | c1ccc(-c2ccc(-c3[nH]ncc3CN3CCC(N4CCSCC4)CC3)cc2)cc1 | -80.7%
5 | COc1ccc(S(=O)(=O)Oc2ccc(C(=S)N3CCOCC3)cc2OC)cc1 | -0.365%
6 | CC(C)N1CCN(Cc2cc(F)ccc2-n2cccn2)CC1CCO (stereo not drawn) | 11.2%
7 | CCn1c(COc2ccc3c(c2)CCCC3)nnc1SCC(=O)Nc1ccc(C(=O)OC)cc1 | 5.43%
8 | COc1ccccc1OCC(=O)Nc1ccccc1C(=O)NC1CC1 | -8.86%
9 | Cc1cccc(C(=O)NCCCNC(=O)c2cccc(C)c2)c1 | -3.67%
10 | O=[N+]([O-])c1ccc(/C=N/N2CCN(Cc3ccccc3)CC2)cc1 | -56.3%
11 | CC(=O)N/C(=C\c1ccc(F)cc1)C(=O)N(C)C | 14.2%
12 | CC(=O)N1CCN(C(=O)CSc2nc3c(cnn3-c3ccccc3)c(=O)[nH]2)CC1 | -9.1%
13 | N#CC(C#N)=Cc1ccc(N2CCCC2)cc1 | 4.17%
14 | COc1ccccc1N1CCc2c(C)nc3c(OC)cccc3c21 | -61%
15 | Cc1ccc(S(=O)(=O)c2nc(NCCCn3ccnc3)sc2Cl)cc1 | -78.6%
16 | CC1CCCN(C(=O)COC(=O)c2cc([N+](=O)[O-])ccc2N2CCOCC2)C1 (stereo not drawn) | -14.6%
17 | O=C(Cn1cccc1C(=O)c1ccccc1)NCCCN1CCOCC1 | 13.4%
18 | CCC(Sc1ccc2nnc(-c3cccnc3)n2n1)C(=O)OC (stereo not drawn) | -47%
19 | COc1ccc(C(=O)NC(C)CCc2ccccc2)c(O)c1 (stereo not drawn) | -55.5%
20 | Cc1c(N(C)C)c(=O)n(-c2ccccc2)n1C | 19.1%

Row | Compound | hERG current change (%, negative = inhibition) at 10uM
21 | CS(=O)(=O)Nc1ccc(C(=O)Nc2ccc(S(=O)(=O)N3CCCCC3)cc2)cc1 | -13.8%
22 | COc1ccc(Br)cc1C(=O)N/N=C/c1cccnc1 | -8.72%
23 | COc1cc(/C=C(\C#N)C(=O)NCC2CCCO2)ccc1OCC(N)=O (stereo not drawn) | 28.7%
24 | COCCN(C(=O)COC(=O)c1sccc1C)c1c(N)n(Cc2ccccc2)c(=O)[nH]c1=O | 15.4%
25 | CCCC(c1nnnn1CS(=O)(=O)c1ccc(C)cc1)N1CCN(C2CCCC2)CC1.Cl (stereo not drawn) | -37.5%
26 | Cc1cccc(Cn2c(CN3CCN(Cc4ccccc4)CC3)nc3c2c(=O)[nH]c(=O)n3C)c1 | -64.9%
27 | Cc1cc(NC(=O)CCC(=O)N(c2ccccc2)C(C(=O)NC2CCCC2)c2ccncc2)no1 (stereo not drawn) | 2.53%
28 | Cc1cccc2sc(N(CCCN(C)C)C(=O)c3nc4ccccc4s3)nc12.Cl | 4.2%
29 | Cc1ccc(C(=O)ON=C2CCN(c3ccc([N+](=O)[O-])cc3)CC2)cc1 | -60.9%
30 | COCc1cc(=O)[nH]c(Nc2nc3ccc(C)cc3o2)n1 | -10.3%
31 | CCC(=O)c1ccc(OCC(=O)N2CCc3cc(OC)c(OC)cc3C2)cc1 | -33.2%
32 | CC(C)Cc1nnc(NC(=O)CCC(=O)N2CCN(c3ccccc3F)CC2)s1 | 17%
33 | CS(=O)(=O)Oc1ccc2c(c1)O/C(=C\C=C\c1ccccc1)C2=O | 8.05%
34 | Cc1c(Cl)cccc1NC(=O)Nc1ccn(C)n1 | 5.52%
35 | CC(=O)Nc1ccc(S(=O)(=O)N2CCN(c3nc(C)cc(C)n3)CC2)cc1 | 5.68%
36 | CCc1ccccc1NC(=O)CC1SCCNC1=O (stereo not drawn) | 26.3%
37 | Cl.Clc1cccc(OCCN2CCCC2)c1 | 2.13%
38 | O=C(CCl)N(Cc1cc(=O)[nH]c2ccccc12)c1ccccc1 | 0.288%
39 | CC1CCCCN1S(=O)(=O)c1ccc(-n2cnnn2)cc1 (stereo not drawn) | -50.1%
40 | FC(F)(F)c1cccc(CNC2CCN(Cc3ccccc3)CC2)c1 | -28.3%

Row | Compound | hERG current change (%, negative = inhibition) at 10uM
41 | Cc1ccc(CSC2=Nc3ccccc3C3=NC(CC(=O)NCc4ccco4)C(=O)N23)cc1 (stereo not drawn) | -51.8%
42 | CCN(C(=O)COC(=O)c1ccco1)c1c(N)n(Cc2ccccc2)c(=O)[nH]c1=O | -0.805%
43 | CC(CCc1ccccc1)NC(=O)CN1CCc2ccccc2C1 (stereo not drawn) | -22.4%
44 | COc1cccc(-c2nc(N3CCCC3)c3ccccc3n2)c1O | -5.65%
45 | O=C(O)CNC(=S)N(Cc1ccccc1F)C1CCCCC1 | 0.581%
46 | CC1CCN(c2nc3ccc(C(=O)O)cc3s2)CC1 | 22.8%
47 | O=C(COC(=O)c1nsc(Cl)c1Cl)NC1CCCCC1 | 17.1%
48 | Cc1ccc(S(=O)(=O)N2CCCC(C(=O)NC3CCCC3)C2)cc1Cl (stereo not drawn) | 17.8%
49 | Br.CC(=O)c1ccc(N2Cc3ccccc3C3(CCOCC3)C2=N)cc1 | -57.5%
50 | CCCOc1ccc(-c2c(C(=O)N/N=C/c3ccccc3)nnn2-c2nonc2N)cc1 | 4.98%
51 | CC(NC(=O)COc1ccc(S(=O)(=O)N2CCOCC2)cc1)c1ccccc1 (stereo not drawn) | -4.63%
52 | CC(C)C(NS(=O)(=O)/C=C/c1ccccc1)C(=O)NCc1ccc(F)cc1 (stereo not drawn) | 25.3%
53 | COc1ccc(C(=O)Nc2cccc(-c3ccc4nncn4n3)c2)cc1OC | 8.84%
54 | CCOc1ccc(CN2CCNC(=O)C2CC(=O)NC2CCOCC2)cc1 (stereo not drawn) | -44.7%
55 | COc1ccccc1OCc1cc(C(=O)N2CCCC(OCc3cccnc3)C2)no1 (stereo not drawn) | -22%
56 | Cc1cc(N2CCN(C)CC2)nc2ccc(NC(=S)N3CCCCCC3)cc12 | -67.2%
57 | CC(C)N(C(=O)CSc1nc(COc2ccccc2)nc2ccccc12)C(C)C | -4.66%
58 | NC(=O)Cn1nnc(-c2ccc(CN3CCCCC3)cc2)n1 | 21.6%
59 | Cc1ccc(Oc2nnc(-c3ccccc3)c3ccccc23)cc1 | -2.98%
60 | O=C(NCc1ccc(F)cc1)C1CCCN1S(=O)(=O)c1ccccc1C(F)(F)F (stereo not drawn) | -13.4%
